According to publication PMC9911399, “Two distinct binding modes provide the RNA-binding protein RbFox with extraordinary sequence specificity”:
Substitutions are numbered along the chain they refer to; changes in the protein carry UniProt numbers. Over roughly 16,000 sequences, “ka relative to ugcaugu” has its median near 0.0091; the highest 2% begin near 0.032. Only a selection was taken, and the highest values are over-represented in it overall.

T1: RBFOX1 RRM (Homo sapiens, UniProt Q9NWB1 109-208)
T1 sequence: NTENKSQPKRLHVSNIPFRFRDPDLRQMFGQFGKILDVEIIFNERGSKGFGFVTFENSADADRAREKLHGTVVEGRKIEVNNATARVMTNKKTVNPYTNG

B1: AUUCACC (DNA:RNA)
RNA: GGGAGACCGGAAUUCAGAUUGUCCAUUCACCUUAAAUCCCGUCGUAGCCACCA
DNA 1: CAATCTGAATTCCGGTCTCCC
DNA 2: TGGTGGCTACGACGGGATT
B2: GAGUUGU (DNA:RNA)
RNA: GGGAGACCGGAAUUCAGAUUGUCCGAGUUGUUUAAAUCCCGUCGUAGCCACCA
DNA 1: CAATCTGAATTCCGGTCTCCC
DNA 2: TGGTGGCTACGACGGGATT
B3: CAACGAU (DNA:RNA)
RNA: B2 RNA with G25C, G27A, U28C, U29G, G30A
DNA 1: CAATCTGAATTCCGGTCTCCC
DNA 2: TGGTGGCTACGACGGGATT
B4: AACCAAC (DNA:RNA)
RNA: B1 RNA with U26A, U27C, C30A
DNA 1: CAATCTGAATTCCGGTCTCCC
DNA 2: TGGTGGCTACGACGGGATT
B5: GAAACCA (DNA:RNA)
RNA: B2 RNA with G27A, U28A, U29C, G30C, U31A
DNA 1: CAATCTGAATTCCGGTCTCCC
DNA 2: TGGTGGCTACGACGGGATT
B6: UUUAAUU (DNA:RNA)
RNA: B1 RNA with A25U, C28A, C30U, C31U
DNA 1: CAATCTGAATTCCGGTCTCCC
DNA 2: TGGTGGCTACGACGGGATT
B7: CUGAUGU (DNA:RNA)
RNA: B2 RNA with G25C, A26U, U28A
DNA 1: CAATCTGAATTCCGGTCTCCC
DNA 2: TGGTGGCTACGACGGGATT
B8: GUGCAAG (DNA:RNA)
RNA: B1 RNA with A25G, U27G, C30A, C31G
DNA 1: CAATCTGAATTCCGGTCTCCC
DNA 2: TGGTGGCTACGACGGGATT
B9: UUGCAUA (DNA:RNA)
RNA: B1 RNA with A25U, U27G, C30U, C31A
DNA 1: CAATCTGAATTCCGGTCTCCC
DNA 2: TGGTGGCTACGACGGGATT
B10: UUGCAAA (DNA:RNA)
RNA: B1 RNA with A25U, U27G, C30A, C31A
DNA 1: CAATCTGAATTCCGGTCTCCC
DNA 2: TGGTGGCTACGACGGGATT
B11: UUGCAAG (DNA:RNA)
RNA: B1 RNA with A25U, U27G, C30A, C31G
DNA 1: CAATCTGAATTCCGGTCTCCC
DNA 2: TGGTGGCTACGACGGGATT
B12: UUGCAUG (DNA:RNA)
RNA: B1 RNA with A25U, U27G, C30U, C31G
DNA 1: CAATCTGAATTCCGGTCTCCC
DNA 2: TGGTGGCTACGACGGGATT
B13: GUGCAUG (DNA:RNA)
RNA: B1 RNA with A25G, U27G, C30U, C31G
DNA 1: CAATCTGAATTCCGGTCTCCC
DNA 2: TGGTGGCTACGACGGGATT
B14: GUGCAUC (DNA:RNA)
RNA: B1 RNA with A25G, U27G, C30U
DNA 1: CAATCTGAATTCCGGTCTCCC
DNA 2: TGGTGGCTACGACGGGATT
B15: UUGCAUC (DNA:RNA)
RNA: B1 RNA with A25U, U27G, C30U
DNA 1: CAATCTGAATTCCGGTCTCCC
DNA 2: TGGTGGCTACGACGGGATT
B16: GUGCAUA (DNA:RNA)
RNA: B1 RNA with A25G, U27G, C30U, C31A
DNA 1: CAATCTGAATTCCGGTCTCCC
DNA 2: TGGTGGCTACGACGGGATT
B17: CCUGUAG (DNA:RNA)
RNA: B1 RNA with A25C, U26C, C28G, A29U, C30A, C31G
DNA 1: CAATCTGAATTCCGGTCTCCC
DNA 2: TGGTGGCTACGACGGGATT
B18: UCGAGAU (DNA:RNA)
RNA: B2 RNA with G25U, A26C, U28A, U29G, G30A
DNA 1: CAATCTGAATTCCGGTCTCCC
DNA 2: TGGTGGCTACGACGGGATT
B19: UGCCACG (DNA:RNA)
RNA: B1 RNA with A25U, U26G, U27C, C31G
DNA 1: CAATCTGAATTCCGGTCTCCC
DNA 2: TGGTGGCTACGACGGGATT
B20: CUGCACG (DNA:RNA)
RNA: B1 RNA with A25C, U27G, C31G
DNA 1: CAATCTGAATTCCGGTCTCCC
DNA 2: TGGTGGCTACGACGGGATT
B21: UGCACGU (DNA:RNA)
RNA: B2 RNA with G25U, A26G, G27C, U28A, U29C
DNA 1: CAATCTGAATTCCGGTCTCCC
DNA 2: TGGTGGCTACGACGGGATT
B22: CUGCACC (DNA:RNA)
RNA: B1 RNA with A25C, U27G
DNA 1: CAATCTGAATTCCGGTCTCCC
DNA 2: TGGTGGCTACGACGGGATT
B23: UGCACCC (DNA:RNA)
RNA: B1 RNA with A25U, U26G, U27C, C28A, A29C
DNA 1: CAATCTGAATTCCGGTCTCCC
DNA 2: TGGTGGCTACGACGGGATT
B24: UGCACCG (DNA:RNA)
RNA: B1 RNA with A25U, U26G, U27C, C28A, A29C, C31G
DNA 1: CAATCTGAATTCCGGTCTCCC
DNA 2: TGGTGGCTACGACGGGATT
B25: GUAUAGC (DNA:RNA)
RNA: B1 RNA with A25G, U27A, C28U, C30G
DNA 1: CAATCTGAATTCCGGTCTCCC
DNA 2: TGGTGGCTACGACGGGATT
B26: GGGGUUC (DNA:RNA)
RNA: B2 RNA with A26G, U28G, G30U, U31C
DNA 1: CAATCTGAATTCCGGTCTCCC
DNA 2: TGGTGGCTACGACGGGATT
B27: GGGUUCC (DNA:RNA)
RNA: B2 RNA with A26G, G30C, U31C
DNA 1: CAATCTGAATTCCGGTCTCCC
DNA 2: TGGTGGCTACGACGGGATT
B28: GGGUUCG (DNA:RNA)
RNA: B2 RNA with A26G, G30C, U31G
DNA 1: CAATCTGAATTCCGGTCTCCC
DNA 2: TGGTGGCTACGACGGGATT
B29: GCGGGGG (DNA:RNA)
RNA: B2 RNA with A26C, U28G, U29G, U31G
DNA 1: CAATCTGAATTCCGGTCTCCC
DNA 2: TGGTGGCTACGACGGGATT
B30: GUGCGGG (DNA:RNA)
RNA: B2 RNA with A26U, U28C, U29G, U31G
DNA 1: CAATCTGAATTCCGGTCTCCC
DNA 2: TGGTGGCTACGACGGGATT
B31: UUCCGGG (DNA:RNA)
RNA: B1 RNA with A25U, U27C, A29G, C30G, C31G
DNA 1: CAATCTGAATTCCGGTCTCCC
DNA 2: TGGTGGCTACGACGGGATT
B32: GGGUUUC (DNA:RNA)
RNA: B2 RNA with A26G, G30U, U31C
DNA 1: CAATCTGAATTCCGGTCTCCC
DNA 2: TGGTGGCTACGACGGGATT
B33: CGGGUUC (DNA:RNA)
RNA: B2 RNA with G25C, A26G, U28G, G30U, U31C
DNA 1: CAATCTGAATTCCGGTCTCCC
DNA 2: TGGTGGCTACGACGGGATT
B34: GGGUUCU (DNA:RNA)
RNA: B2 RNA with A26G, G30C
DNA 1: CAATCTGAATTCCGGTCTCCC
DNA 2: TGGTGGCTACGACGGGATT

molecular target: T1, RBFOX1 RRM; test: EMSA; HiTS-Eq, 1 nM pool, 10 min; buffer printed only for the single-RNA assays: 10 mM Tris pH 7.5, 150 mM NaCl, 3.4 mM EDTA, 0.001% NP-40, 30 C; settings: tags: His6 N-terminal (pET28a); label: 5' 32P
Procedure, shortened: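 These values rest on relative association constants, computed from read-count changes of each RNA species versus the control reaction and normalised to the cognate motif. Reads came from free RNA recovered by 8% native PAGE after purified RbFox RRM (wild type or mutant) at increasing concentrations was equilibrated for 10 min in 50 µL with 1 nM of a 5′-radiolabelled pool with 7 randomized nucleotides and DNA-annealed flanks.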

Row | Binder | binding signal
1 | B1 | 0.00129 KA relative to UGCAUGU
2 | B2 | 0.0179 KA relative to UGCAUGU
3 | B3 | 0.00177 KA relative to UGCAUGU
4 | B4 | 0.000641 KA relative to UGCAUGU
5 | B5 | 0.00223 KA relative to UGCAUGU
6 | B6 | 0.00658 KA relative to UGCAUGU
7 | B7 | 0.0201 KA relative to UGCAUGU
8 | B8 | 0.0274 KA relative to UGCAUGU
9 | B9 | 0.0139 KA relative to UGCAUGU
10 | B10 | 0.0109 KA relative to UGCAUGU
11 | B11 | 0.0333 KA relative to UGCAUGU
12 | B12 | 1 KA relative to UGCAUGU
13 | B13 | 1 KA relative to UGCAUGU
14 | B14 | 0.0315 KA relative to UGCAUGU
15 | B15 | 0.022 KA relative to UGCAUGU
16 | B16 | 0.0221 KA relative to UGCAUGU
17 | B17 | 0.00969 KA relative to UGCAUGU

Row | Binder | binding signal
18 | B18 | 0.00776 KA relative to UGCAUGU
19 | B19 | 0.0198 KA relative to UGCAUGU
20 | B20 | 0.616 KA relative to UGCAUGU
21 | B21 | 0.514 KA relative to UGCAUGU
22 | B22 | 0.0128 KA relative to UGCAUGU
23 | B23 | 0.0142 KA relative to UGCAUGU
24 | B24 | 0.0145 KA relative to UGCAUGU
25 | B25 | 0.00925 KA relative to UGCAUGU
26 | B26 | 0.0437 KA relative to UGCAUGU
27 | B27 | 0.0348 KA relative to UGCAUGU
28 | B28 | 0.026 KA relative to UGCAUGU
29 | B29 | 0.0269 KA relative to UGCAUGU
30 | B30 | 0.0167 KA relative to UGCAUGU
31 | B31 | 0.00531 KA relative to UGCAUGU
32 | B32 | 0.0237 KA relative to UGCAUGU
33 | B33 | 0.0418 KA relative to UGCAUGU
34 | B34 | 0.0166 KA relative to UGCAUGU
